The sample as a whole holds a higher share of hits than the screen did.
CBX7 inh: CBX7 chromodomain binding inhibitors, primary screen, biochemical, AlphaScreen | normalised signal (fraction of DMSO) (test concentration not listed) | AlphaScreen His6-CBX7 / biotin-H3K27me3 peptide binding; stronger effect = lower value | 1.1% of 66,000 active; in the data active means normalised signal below about 0.5
Target sequence (O95931 whole entry, looked up): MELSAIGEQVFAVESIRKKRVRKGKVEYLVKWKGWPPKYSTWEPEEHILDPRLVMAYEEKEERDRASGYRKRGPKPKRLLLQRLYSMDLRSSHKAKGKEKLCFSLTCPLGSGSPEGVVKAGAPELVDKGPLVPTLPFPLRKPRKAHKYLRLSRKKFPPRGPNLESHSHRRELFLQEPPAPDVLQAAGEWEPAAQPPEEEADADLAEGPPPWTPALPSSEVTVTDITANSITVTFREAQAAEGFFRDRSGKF
Starred values were filed as active, the others as inactive; ! = a repeat was not active.

SMILES	CBX7 inh
CCCC(=O)NC(c1ccccc1)c1cc(Cl)c2cccnc2c1O (stereo not given)	0.63
O=C(Nc1ccc2oc(-c3ccccc3)nc2c1)c1cccc(F)c1	0.94
Cc1ccc(-c2csc3ncn(CC(=O)NCc4ccc(Cl)cc4)c(=O)c23)cc1	1.2
O=C1Nc2ccccc2Oc2cc([N+](=O)[O-])cc(OCCO)c21	0.93
CC1CCCN(S(=O)(=O)c2ccc3[nH]c(=O)cc(C(=O)NCC4CCCO4)c3c2)C1 (stereo not given)	1.1
Cc1ccc(-c2cc(C(=O)NCCN3CCOCC3)c3ccccc3n2)s1	1
Cc1ccc(O)c(NC(=O)c2cccc(S(=O)(=O)N3CCCC3)c2)c1	0.92
CN(Cc1ccccc1)S(=O)(=O)c1ccc(C(=O)Nc2ccc(-c3nc4ccccc4[nH]3)cc2)cc1	1
COc1ccc(-n2c(-c3ccc(C)cc3)cc3c2CC(C)(C)CC3=O)cc1	0.95
Cc1cccc(NC(=O)CSc2nccn2-c2cccc(Cl)c2)c1C	0.47*
CCc1cccc(C)c1NC(=O)CSCc1cnn(-c2ccccc2)c1-n1cccc1	0.99
O=C(CC1(O)C(=O)Nc2ccc(Cl)cc21)c1ccc2c(c1)CCCC2 (stereo not given)	0.96
Cc1ccc2c(c1)-c1c(cnn1CC(=O)NCCCN1CCOCC1)CO2	0.95
CC1(C)CC(=O)c2c(oc3ccc(NS(=O)(=O)c4cccs4)cc23)C1	0.99
CC(C)OCc1ccc(O)c2ncccc12	0.0041*
COc1ccccc1NS(=O)(=O)c1ccc2c(c1)CCN2C(=O)C1CCC1	0.96
CCN(CC)S(=O)(=O)c1ccc2c(c1)N(CC(=O)NCCN(C)C1CCCCC1)C(=O)CS2	0.98
O=S(=O)(c1ccc(Cl)cc1)N(CCCN1CCOCC1)Cc1cccs1	0.49*
COc1ccc(-c2nc(-c3ccccc3)c(-c3ccc(F)cc3)[nH]2)cc1	0.85
Cc1ccc(-c2nc3ncccn3c2NC2CCCC2)cc1	1
COc1cc2c(C(=O)Nc3ccc(C(F)(F)F)cc3)cn(C)c(=O)c2cc1OC	1.1
Cc1ccc(OCc2nc(C#N)c(N3CCN(c4ccccc4)CC3)o2)cc1	0.46*
N#Cc1c(NC(=O)c2cccc(Cl)c2)sc2c1CCCC2	1
COc1ccccc1CNC(=O)CN1C(=O)CC(C)(C)Sc2ccccc21	1.1
COc1ccc(Cl)cc1Nc1nc(-c2sc(C)nc2C)cs1	0.99
SMILES	CBX7 inh
Cc1cccc(NC(=O)c2cc3ccccc3oc2=O)n1	0.9
COC(=O)c1nnn(-c2nonc2N)c1CSc1nc2ccccc2o1	1
O=C1Nc2cc(C(=O)N3CCc4ccccc4C3)ccc2Nc2ccccc21	0.61
COc1ccc(C(C(=O)NC2CCCCC2)N2CCCC2)cc1 (stereo not given)	0.96
COC(=O)c1ccc(C(=O)NCCc2c(C)[nH]c3ccc(OC)cc23)cc1	0.95
Cc1cc(C)n(-c2nc3ccccc3nc2Nc2ccc3c(c2)OCCO3)n1	1.9
CC1=NN(c2cc(C)c3ccccc3n2)C2(O)CC3C(C12)C3(C)C (stereo not given)	0.9
Cc1cc(C)cc(-n2c(CCC(=O)O)ccc2-c2ccc(F)cc2)c1	1.1
O=C(CN1C(=O)CSc2ccc(S(=O)(=O)N3CCOCC3)cc21)NCCN1CCCC1	1
Cc1ccc(-c2ccc(=O)n(CC(=O)NC(C)(C)C)n2)cc1	1
CCOc1ccc(-c2csc(NC(=O)CCc3ccccc3)n2)cc1	1
CC(C)Cc1ccc(-c2csc(Nc3ccc4c(c3)OCO4)n2)cc1	0.19*!
Cc1cccn2c(Nc3ccc4c(c3)OCCO4)c(-c3ccc(N(C)C)cc3)nc12	0.41*
COc1ccc(-c2cc3ccccc3n2CC(O)CN2CCCCCC2)cc1 (stereo not given)	1.2
Cc1ccc(OCc2nc(C#N)c(N3CC(C)CC(C)C3)o2)cc1 (stereo not given)	0.53
Cc1ccnc(Nc2nc(-c3c(C)nc4cc(C)ccn34)cs2)c1	0.68
CC(C)CCNC(=O)c1ccc2c(c1)N(Cc1ccccc1Cl)C(=O)CS2	1.1
COc1ccc(-c2csc(Nc3cccc(O)c3)n2)cc1OC	0.87
Oc1ccc(-c2nc(-c3ccccc3)c(-c3ccc(Br)cc3)[nH]2)cc1	0.46*
O=C(c1cnc(N2CCN(c3ncccn3)CC2)c2ccccc12)N1CCN(c2ccccn2)CC1	1
CCCCN(CC)S(=O)(=O)c1ccc(C(=O)Nc2nc(-c3ccncc3)cs2)cc1	1
COc1ccc(-c2nc(-c3ccccc3)c(-c3ccc(Oc4ccccc4)cc3)[nH]2)cc1	0.47*
CCCCN(C)S(=O)(=O)c1ccc(C(=O)Nc2nnc(-c3ccc(OC)cc3OC)o2)cc1	0.97
